Common to all, as to experiment: NCI-60 one-dose screen, 48 h (100 = growth as untreated, 0 = no growth, -100 = all killed)
For test [1], the system named is SR leukemia. The note with it: 10 µM unless noted.
Test [2] deals with RPMI-8226 leukemia. The note with it: 10 µM unless noted.
Test [3] concerns OVCAR-8 ovarian. The note with it: 10 µM unless noted.
For test [4], the system named is OVCAR-5 ovarian. The note with it: 10 µM unless noted.
For test [5], the system named is OVCAR-4 ovarian. The note with it: 10 µM unless noted.
The subject of test [6] is SK-OV-3 ovarian. The note with it: 10 µM unless noted.
Test [7] deals with IGROV1 ovarian. The note with it: 10 µM unless noted.
The subject of test [8] is OVCAR-3 ovarian. Particulars: 10 µM unless noted.
The test system of test [9] is NCI/ADR-RES ovarian. Particulars: 10 µM unless noted.
Test [10] relates to T-47D breast. Particulars: 10 µM unless noted.
Test [11] deals with BT-549 breast. Particulars: 10 µM unless noted.
Test [12] relates to MDA-MB-435 melanoma. The note with it: 10 µM unless noted.
Test [13] deals with SW-620 colon. Particulars: 10 µM unless noted.
For test [14], the system named is MCF7 breast. Particulars: 10 µM unless noted.
For test [15], the system named is HCT-116 colon. Particulars: 10 µM unless noted.
Test [16] deals with KM12 colon. Particulars: 10 µM unless noted.
Test [17] relates to HCC-2998 colon. The note with it: 10 µM.

Molecules are shown by their SMILES. About 83,000 compounds went through this panel and 20% of them were active in at least one assay; those are over-represented in the sample as a whole.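 Step 1: grow cells in 96-well plates. Step 2: add test compound at a single concentration. Step 3: incubate 48 h. Step 4: record percent growth.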 Unmarked numbers belong to inactive results. Calls of active or inactive are those of the source. The calls were made as follows: active = growth percent below 10; inactive = the rest.

As to `O=C(NOCCO)c1ccc2cncn2c1Nc1ccc(I)cc1F`, the growth in [1] is 56.9%; in [2] it was 72.8%; in test [3] it was 58.6%; in test [4] it was 19.3%; in test [5], 70.8%; in test [6], 49%. The growth is 26.2% in [7]; 102% in test [8]; 71.8% in test [9]; 83.4% in [10]; 88.8% in test [11]; 47.4% in test [12]. Moreover, the growth in [13] was 24.6%; in [14], 96.2%; in test [15], 15.1%; in [16] it was 28.6%.

`C#Cc1cccc(Nc2ncnc3cc4c(cc23)OCCOCCOCCO4)c1`: the growth was 53.5% in test [1]; 70% in test [2]; 53.9% in test [3]; 60.4% in test [4]; 63.2% in test [5]; -17% (active) in test [6]. In addition, the growth in test [7] is 15.2%; in test [8], 40.9%; in test [9], 58.5%; in [10], 33%; in test [11], 50.3%; in [12], 24.6%. Moreover, the growth in test [13] is 84.7%; in [14] it was 56.1%; in test [15], 64.7%; in test [17], 97.9%; in [16], 53%.

For the compound `Cc1nc2cc(-c3nn(C(C)C)c4ncnc(N)c34)ccc2o1`, the growth in test [1] was -0.778% (active); in test [2] it was -9.63% (active); in [3], -29.1% (active); in [4], -11.3% (active); in [5], -27.4% (active); in [6], -40.9% (active). In addition, the growth is -39% (active) in test [7]; 2.45% (active) in test [8]; -22.5% (active) in test [9]; -39.9% (active) in test [10]; -14.5% (active) in test [11]; -20.5% (active) in test [12]. The growth was 2.48% (active) in test [13]; -4.42% (active) in [14]; 7.77% (active) in test [15]; -8.93% (active) in test [17]; 0.531% (active) in [16].

As for `C[C@H]1Oc2cc(cnc2N)-c2c(nn(C)c2C#N)CN(C)C(=O)c2ccc(F)cc21`, the growth is 6.17% (active) in test [1]; 92.6% in test [2]; 83.2% in test [3]; 58.3% in test [4]; 81.1% in test [5]; 55.1% in test [6]. For the same compound, the growth is 80.2% in [7]; 108% in test [8]; 80.4% in test [9]; 84.4% in [10]; 103% in test [11]; 80% in [12]. Further, the growth in test [13] was 90.4%; in [14], 60%; in [15], 68.7%; in test [16] it was 9.06% (active).

`CCOc1cc2ncc(C#N)c(Nc3ccc(F)c(Cl)c3)c2cc1NC(=O)/C=C/CN(C)C`: the growth in [1] is -14% (active); in test [2], -34.6% (active); in test [3], -7.83% (active); in test [4] it was -3.14% (active); in test [5], -61.9% (active); in test [6] it was -5.87% (active). The growth was -32.1% (active) in test [7]; -82.7% (active) in [8]; 6.54% (active) in [9]; -41.1% (active) in test [10]; -35.8% (active) in test [11]; -87.2% (active) in [12]. The growth in [13] is -53.8% (active); in test [14] it was -41.7% (active); in test [15], -79.7% (active); in [17], -49.2% (active); in test [16] it was -83.8% (active).

`Cc1cc(Oc2ccccc2)ccc1Nc1ncnc2ccc(-c3cnc(Cl)c(NS(C)(=O)=O)c3)cc12`: the growth in test [1] is 14.2%; in test [2], 7.65% (active); in [3], 40.4%; in [4], 10.8%; in test [5], 40.1%; in test [6], -26.3% (active). Also, the growth was -23.5% (active) in [7]; 11.7% in [8]; 54.6% in [9]; -22.4% (active) in test [10]; -0.502% (active) in test [11]; 17.9% in test [12]. Further, the growth was 38.8% in [13]; 9.35% (active) in test [14]; 22.9% in test [15]; 25.7% in test [17]; 34.5% in test [16].

On to `COc1cccc2cc(-c3nc(C4CCC(C(=O)O)CC4)n4ncnc(N)c34)[nH]c12` (centres undefined), for which the growth in [1] was 7.63% (active); in test [2], 7.52% (active); in test [3] it was 1.18% (active); in test [4], 25.6%; in test [5] it was -23.4% (active); in test [6] it was -26% (active). Also, the growth in test [7] is -12.9% (active); in test [8] it was 12.3%; in test [9], 2.94% (active); in test [10] it was -30.2% (active); in [11], -11.5% (active); in [12], -8.42% (active). The growth was 14.4% in [13]; 6.71% (active) in test [14]; 26.3% in test [15]; 23.1% in test [17]; 18.4% in [16].

For `O=C1NC(=O)[C@@H](c2cn3c4c(cccc24)CCC3)[C@@H]1c1c[nH]c2ccccc12`, the growth in test [1] was 13.8%; in test [2] it was 22.8%; in [3], 11.3%; in [4] it was 48%; in test [5], 55.4%; in test [6] it was -0.0481% (active). Moreover, the growth in test [7] was 27.7%; in test [8], 18.4%; in [9] it was 9.44% (active); in [10], 24.3%; in test [11], 16.2%; in test [12] it was -13.2% (active). Besides, the growth in test [13] was 27.5%; in test [14], 19.5%; in [15] it was 2.94% (active); in test [17] it was 18.4%; in test [16], 4.42% (active).

For the origin of these results see PubChem BioAssay (NCI).
